# From PubChem BioAssay AID463173 (ICCB-Longwood Screening Facility, Harvard Medical School, 2010)
# Screen size: about 52,000 compounds; about 4,300 (8.3%) were called active. Rule as the data show it: active = survival mostly below about 52% (no sharp cut-off); inactive = mostly above about 56%. The full list was thinned out, with actives kept by preference.
# Test system: DeltatarO mutant
# Experiment: S. aureus survival, RN4220 and DeltatarO strains – OD600, teichoic acid synthesis inhibitors, primary screen (AID 463173)
# Conditions: S. aureus RN4220 wild type/DeltatarO growth, OD600, 18 h, stronger effect = lower value, screened at 18.75 µg/mL (by protocol)
row,Structure (SMILES),survival
1,O=C(CSc1oc(-c2ccccc2)nc1S(=O)(=O)c1ccc(Cl)cc1)c1ccccc1,44% (active)
2,CC1C(=O)OC(c2ccccc2)C(C)(C)C1=O (stereo unspecified),94% (inactive)
3,Cc1ccc2c(c1)C(c1ccc(F)cc1)N(C(=O)C(C)C)CC(=O)N2 (stereo unspecified),82% (inactive)
4,CCOC(=O)Cc1ccc(NC(=O)N2CC(C)Oc3ccc(Cl)cc32)cc1 (stereo unspecified),55% (inactive)
5,CCN(CC)C(=O)Cn1ncc2c([nH]c3ccccc32)c1=O,118% (inactive)
6,CCOC(=O)c1ccc(NC(=O)CSc2c(C(C)C)cnc3c2c(=O)n(C)c(=O)n3C)cc1,107% (inactive)
7,Cc1ccc(CNc2ccc(-c3nc(-c4ccncc4)no3)cc2[N+](=O)[O-])cc1,39% (active)
8,Cc1cc(F)ccc1NC(=O)C1CCN(C(=O)c2cnn(-c3ccccc3)c2-n2cccc2)CC1,80% (inactive)
9,COc1ccc(Cn2nnc3c(=O)[nH]c(C4CCCN(C(=O)c5ccccc5Cl)C4)nc32)cc1OC (stereo unspecified),80% (inactive)
10,COc1cccc2cc(C(=O)N3CCN(c4cc(C)ccc4C)CC3)c(=O)oc12,56% (inactive)
11,Cc1ccc(-c2cc3nccc(-c4cc([N+](=O)[O-])ccc4O)n3n2)cc1,29% (active)
12,CC(=O)c1ccc(NS(=O)(=O)c2c(C)nc3scc(C)n3c2=O)cc1,88% (inactive)
13,CC1=C(C(=O)Nc2ccccc2C)C(c2ccco2)n2ncnc2N1 (stereo unspecified),101% (inactive)
14,CCc1ccccc1NC(=O)C1CCN(C(=O)N2CC(C)Oc3ccc(Cl)cc32)CC1 (stereo unspecified),55% (active)
15,COc1cccc(C(c2c(O)cc(C)n(Cc3ccco3)c2=O)N2CCC(C)CC2)c1 (stereo unspecified),74% (inactive)
16,Cc1nnc(N2CCCC(C(=O)NCCc3ccccc3)C2)c2nn(-c3ccccc3)c(C)c12 (stereo unspecified),94% (inactive)

row,Structure (SMILES),survival
1,COc1ccc(C(=O)N(Cc2ccco2)Cc2ccccc2F)cc1Cl,98% (inactive)
2,CCOc1ccc(CC(=O)Nc2c(C(=O)c3ccc(F)cc3)oc3ccccc23)cc1OCC,42% (active)
3,Cc1cc(C)c(NC(=O)C2CCN(c3nc4ccccc4[nH]3)CC2)c(C)c1,102% (inactive)
4,CC(C)=NOC1=NS(=O)(=O)c2ccccc21,92% (inactive)
5,Cc1ccc(OCc2ccc(-c3nc(C#N)c(N4CCC(C)CC4)o3)o2)cc1,58% (inactive)
6,COc1ccc(Cl)cc1NC(=O)CCS(=O)(=O)c1nc(-c2cccs2)cc(C(F)(F)F)n1,63% (inactive)
7,COc1ccc(C2C(=O)N(C3CCC(C)CC3)CC(=O)N2Cc2ccc(C)cc2)cc1OC (stereo unspecified),86% (inactive)
8,COc1ccc(CNC(=O)CCCn2nc(C)c3sc4ccccc4c3c2=O)cc1OC,87% (inactive)
9,Cc1sc2c(c1C)c(=O)n(CCc1ccccc1)c(=O)n2Cc1ccccc1Cl,103% (inactive)
10,Cc1ccc(CNC(=O)c2nnc(Cc3ccc(Cl)cc3)o2)cc1,99% (inactive)
11,Cc1cc(C)cc(NC(=O)CN(C)S(=O)(=O)c2ccc3c(c2)CCC(=O)N3)c1,90% (inactive)
12,O=C(COc1ccccc1-c1nc(-c2ccccc2)no1)Nc1ccc([N+](=O)[O-])cc1,44% (active)
13,CCc1cc(=O)[nH]c(SCc2nc(-c3ccccc3)no2)n1,95% (inactive)
14,COc1ccc(CC(=O)Nc2ccc3nc(Nc4cccc(Cl)c4)cc(C)c3c2)cc1OC,46% (active)
15,Oc1ccc(NCc2ccc(OCc3ccccc3)cc2)cc1,72% (inactive)
